Like-named read-outs stand apart in the source and are kept apart here.
Assays:
Design in all cases: species or system human, MV4-11 + K-562 + COLO205 + SK-N-BE2 + OVCAR-8
AKT1 = settings: read-out: apparent Kd; compound concentrations: 100 nM and 1000 nM (sheet 'Samples'), CATDS: 4.4101078523111903E-2; n = 1
CDC42 = settings: read-out: apparent Kd; compound concentrations: 100 nM and 1000 nM (sheet 'Samples'), CATDS: 5.0343094610780299E-2; n = 1
DYNC1LI1 = settings: read-out: apparent Kd; compound concentrations: 100 nM and 1000 nM (sheet 'Samples'), CATDS: 4.8109196484876701E-2; n = 1
ERBB3 = settings: read-out: apparent Kd; compound concentrations: 100 nM and 1000 nM (sheet 'Samples'), CATDS: 4.7313636214179999E-2; n = 1
GARS = settings: read-out: apparent Kd; compound concentrations: 100 nM and 1000 nM (sheet 'Samples'), CATDS: 4.5585082575177599E-2; n = 1
GSK3A = settings: read-out: apparent Kd; compound concentrations: 100 nM and 1000 nM (sheet 'Samples'), CATDS: 8.5551067641828404E-2; n = 1
GSK3B = settings: read-out: apparent Kd; compound concentrations: 100 nM and 1000 nM (sheet 'Samples'), CATDS: 0.10546569208605799; n = 1
HSP90B1 = settings: read-out: apparent Kd; compound concentrations: 100 nM and 1000 nM (sheet 'Samples'), CATDS: 4.7547071429497198E-2; n = 1
MAP2K1 = settings: read-out: apparent Kd; compound concentrations: 100 nM and 1000 nM (sheet 'Samples'), CATDS: 4.25622085031407E-2; n = 1
MAP2K2 = settings: read-out: apparent Kd, compound concentrations: 100 nM and 1000 nM (sheet 'Samples'), n = 1
MDN1 = settings: read-out: apparent Kd; compound concentrations: 100 nM and 1000 nM (sheet 'Samples'), CATDS: 4.19866133995229E-2; n = 1
MYLK3 = settings: read-out: apparent Kd; compound concentrations: 100 nM and 1000 nM (sheet 'Samples'), CATDS: 4.95763825338097E-2; n = 1
NNT = settings: read-out: apparent Kd; compound concentrations: 100 nM and 1000 nM (sheet 'Samples'), CATDS: 4.95392498935424E-2; n = 1
NQO1 = settings: read-out: apparent Kd, compound concentrations: 100 nM and 1000 nM (sheet 'Samples'), n = 1
OPA1 = settings: read-out: apparent Kd; compound concentrations: 100 nM and 1000 nM (sheet 'Samples'), CATDS: 4.33362445952395E-2; n = 1
PGK1 = settings: read-out: apparent Kd; compound concentrations: 100 nM and 1000 nM (sheet 'Samples'), CATDS: 0.623413247361988; n = 1
PRKCA = settings: read-out: apparent Kd; compound concentrations: 100 nM and 1000 nM (sheet 'Samples'), CATDS: 4.05038047397221E-2; n = 1
PRKCD = settings: read-out: apparent Kd; compound concentrations: 100 nM and 1000 nM (sheet 'Samples'), CATDS: 3.9953874898385103E-2; n = 1
TNIK = settings: read-out: apparent Kd; compound concentrations: 100 nM and 1000 nM (sheet 'Samples'), CATDS: 4.3236885400500899E-2; n = 1
VDAC3 = settings: read-out: apparent Kd; compound concentrations: 100 nM and 1000 nM (sheet 'Samples'), CATDS: 4.2633905781269299E-2; n = 1
AGK = settings: read-out: apparent Kd; compound concentrations: 100 nM and 1000 nM (sheet 'Samples'), CATDS: 7.7586701088880605E-2; n = 1
CSNK1D = settings: read-out: apparent Kd; compound concentrations: 100 nM and 1000 nM (sheet 'Samples'), CATDS: 0.14002934621816099; n = 1
CSNK1E = settings: read-out: apparent Kd; compound concentrations: 100 nM and 1000 nM (sheet 'Samples'), CATDS: 9.5278515441506895E-2; n = 1
JAK2 = settings: read-out: apparent Kd; compound concentrations: 100 nM and 1000 nM (sheet 'Samples'), CATDS: 0.169567440751725; n = 1
MAPK14 = settings: read-out: apparent Kd; compound concentrations: 100 nM and 1000 nM (sheet 'Samples'), CATDS: 0.109512285169825; n = 1
MAPK9 = settings: read-out: apparent Kd; compound concentrations: 100 nM and 1000 nM (sheet 'Samples'), CATDS: 8.7291809991309394E-2; n = 1
MAPKAPK2 = settings: read-out: apparent Kd; compound concentrations: 100 nM and 1000 nM (sheet 'Samples'), CATDS: 8.8585007822458595E-2; n = 1
PKN3 = settings: read-out: apparent Kd; compound concentrations: 100 nM and 1000 nM (sheet 'Samples'), CATDS: 8.9898852115076394E-2; n = 1
PRKD2 = settings: read-out: apparent Kd; compound concentrations: 100 nM and 1000 nM (sheet 'Samples'), CATDS: 9.5055877721236803E-2; n = 1
PRKD3 = settings: read-out: apparent Kd; compound concentrations: 100 nM and 1000 nM (sheet 'Samples'), CATDS: 9.9429548898697998E-2; n = 1
AKT2 = settings: read-out: apparent Kd; compound concentrations: 100 nM and 1000 nM (sheet 'Samples'), CATDS: 0.134297871058083; n = 1
CDK6 = settings: read-out: apparent Kd; compound concentrations: 100 nM and 1000 nM (sheet 'Samples'), CATDS: 0.111886140460168; n = 1
EGFR = settings: read-out: apparent Kd; compound concentrations: 100 nM and 1000 nM (sheet 'Samples'), CATDS: 0.20286097232099201; n = 1
PYGL = settings: read-out: apparent Kd; compound concentrations: 100 nM and 1000 nM (sheet 'Samples'), CATDS: 0.12425140919606401; n = 1
RIPK2 = settings: read-out: apparent Kd; compound concentrations: 100 nM and 1000 nM (sheet 'Samples'), CATDS: 0.17953871866569099; n = 1

**Q.** Cn1cc(C2=C(c3cn(C)c4c(N)cccc34)C(=O)NC2=O)c2ccccc21 [RO0317482-000] was tested. Which potency estimated from few doses (AKT1) did it give?
**A.** 1790 nM

**Q.** And the potency estimated from few doses (CDC42)?
**A.** 1310 nM

**Q.** What about the potency estimated from few doses (DYNC1LI1) of the same compound?
**A.** 1450 nM

**Q.** And the potency estimated from few doses (ERBB3)?
**A.** 1510 nM

**Q.** And the potency estimated from few doses (GARS)?
**A.** 1650 nM

**Q.** And the potency estimated from few doses (GSK3A)?
**A.** 484 nM

**Q.** And the potency estimated from few doses (GSK3B)?
**A.** 343 nM

**Q.** What about the potency estimated from few doses (HSP90B1) of the same compound?
**A.** 1490 nM

**Q.** What about the potency estimated from few doses (MAP2K1) of the same compound?
**A.** 1960 nM

**Q.** What about the potency estimated from few doses (MAP2K2; CATDS: 4.6529537247477E-2) of the same compound?
**A.** 1570 nM

**Q.** What about the potency estimated from few doses (MDN1) of the same compound?
**A.** 2030 nM

**Q.** And the potency estimated from few doses (MYLK3)?
**A.** 1360 nM

**Q.** What about the potency estimated from few doses (NNT) of the same compound?
**A.** 1360 nM

**Q.** And the potency estimated from few doses (NQO1; CATDS: 4.7041069195994198E-2)?
**A.** 1530 nM

**Q.** And the potency estimated from few doses (OPA1)?
**A.** 1870 nM

**Q.** And the potency estimated from few doses (PGK1)?
**A.** 20.4 nM

**Q.** What about the potency estimated from few doses (PRKCA) of the same compound?
**A.** 2240 nM

**Q.** What about the potency estimated from few doses (PRKCD) of the same compound?
**A.** 2330 nM

**Q.** What about the potency estimated from few doses (TNIK) of the same compound?
**A.** 1880 nM

**Q.** What about the potency estimated from few doses (VDAC3) of the same compound?
**A.** 1950 nM

**Q.** How did the potency estimated from few doses (AGK) turn out when OCCn1c(-c2ccncc2)c(-c2ccc(F)cc2)c2ncccc21 [RO1155798-000] was run?
**A.** 2000 nM

**Q.** What about the potency estimated from few doses (CSNK1D) of the same compound?
**A.** 582 nM

**Q.** What about the potency estimated from few doses (CSNK1E) of the same compound?
**A.** 1190 nM

**Q.** What about the potency estimated from few doses (JAK2) of the same compound?
**A.** 432 nM

**Q.** And the potency estimated from few doses (MAPK14)?
**A.** 897 nM

**Q.** And the potency estimated from few doses (MAPK9)?
**A.** 1460 nM

**Q.** What about the potency estimated from few doses (MAPKAPK2) of the same compound?
**A.** 1410 nM

**Q.** What about the potency estimated from few doses (PKN3) of the same compound?
**A.** 1360 nM

**Q.** What about the potency estimated from few doses (PRKD2) of the same compound?
**A.** 1200 nM

**Q.** What about the potency estimated from few doses (PRKD3) of the same compound?
**A.** 1090 nM

**Q.** With Cn1cncc1-c1ccc2ncnc(Nc3ccc(OCc4ccccc4)cc3)c2c1 [GW320571X] as the compound, how does the potency estimated from few doses (AKT2) read?
**A.** 1180 nM

**Q.** What about the potency estimated from few doses (CDK6) of the same compound?
**A.** 1880 nM

**Q.** And the potency estimated from few doses (EGFR)?
**A.** 545 nM

**Q.** And the potency estimated from few doses (MAP2K2; CATDS: 0.118156666202673)?
**A.** 1610 nM

**Q.** What about the potency estimated from few doses (NQO1; CATDS: 0.17840078958021699) of the same compound?
**A.** 676 nM

**Q.** What about the potency estimated from few doses (PYGL) of the same compound?
**A.** 1420 nM

**Q.** And the potency estimated from few doses (RIPK2)?
**A.** 668 nM

Source: article PMC11062922 (Nature Chemical Biology, 2023)
